An excerpt weighted towards active compounds, which were near 5.3% of everything screened.
Marburg entry inh – blocks Marburg virus binding to or entry into cells; Marburg virus pseudotyped entry inhibition, cell reporter; Potency, µM (top dose mostly 37.8 µM), actives largely listed as inhibitors; 300,000 tested, 1.8% active; AID 540276; calls by dose curve; tested in HEK293 cells
VACV Venus inh – inhibitors of vaccinia virus (Venus reporter). Potency, µM (doses to about 36.5 µM), most hits filed as inhibitors. 330,000 tested, 0.46% active. Vaccinia virus Venus reporter expression, fluorescence; calls by dose curve; tested in A549 cells; also: nearly all actives have a fitted effect of over 30% in size
HCV inhibitor – inhibitors of hepatitis C virus infection | Huh7.5.1 HCVcc-Cre infection, luciferase reporter, 44 h | Potency, µM (doses to about 41.8 µM), actives largely listed as inhibitors | 340,000 tested, 3.4% active | AID 651820; active = well fitted inhibition curve with a large enough effect; inconclusive = small, poorly fitted or top-dose-only effect, or another doubt; inactive = no such curve, though single readings can be large or run the other way
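Cells seeded at 1,000/well and cultured 4 h, then compounds added followed by HCVcc-Cre virus (~0.5 moi). After 44 h further culture, luciferase substrate was added, plates held 15 min at room temperature, and luminescence read for 15 sec.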
FMDV inh – antivirals against foot and mouth disease virus; FMDV antiviral cell-based qHTS; Potency, µM (doses to about 57.9 µM), usual class: inhibitors; 410,000 tested, 1.2% active; AID 1159524; calls by dose curve; tested in HEK293T cells; also: read-out not given here; nearly all actives have a fitted effect of over 45% in size
LASV entry inh – blocks Lassa virus binding to or entry into cells | Lassa virus pseudotype entry inhibition, cell reporter | Potency, µM (doses to about 37.9 µM), most hits filed as inhibitors | 300,000 tested, 1.2% active | AID 540256; calls by dose curve; tested in HEK293 cells; also: nearly all actives have a fitted effect of over 50% in size
VACV mCherry inh – vaccinia inhibition (mCherry reporter). Vaccinia virus mCherry reporter infection, fluorescence. Potency, µM (top dose mostly 36.5 µM), actives largely listed as inhibitors. 310,000 tested, 0.63% active. AID 720579; calls by dose curve; tested in A549 cells; also: nearly all actives have a fitted effect of over 35% in size
Hits are given with their value; - = inactive; ? = inconclusive; . = not tested or not shown; [ ] = dose if it differs, or a comment.

SMILES	Marburg entry inh	VACV Venus inh	HCV inhibitor	FMDV inh	LASV entry inh	VACV mCherry inh
COc1cc(CNCC(C)C)cc(Br)c1OCC(=O)Nc1ccccc1	?	.	?	-	-	.
O=C1c2ccccc2C(Nc2ccc3nc(-c4cccnc4)[nH]c3c2)N1Cc1ccco1 (centres undefined)	-	-	?	-	-	-
Nc1ccc2c(c1)OC1(CCCC1)O2	?	-	?	1.4µM	16µM	-
O=C(c1cn(-c2ccccc2)nc1-c1cccs1)N1CCOCC1	-	-	-	-	-	-
Cn1c(N)c(C(=O)COC(=O)c2ccccc2C(=O)c2ccc(Cl)c([N+](=O)[O-])c2)c(=O)n(C)c1=O	11µM	?	11µM	?	?	?
CC(C)n1c(-c2ccco2)csc1=Nc1cccnc1	-	-	?	25µM	-	?
O=C(O)c1ccc(Nc2nc3ccc(Cl)cc3[nH]2)cc1	.	-	2.8µM	-	.	-
NC(=O)CC(NC(=O)Cc1ccc(Br)cc1)c1ccc(N2CCC(Cc3ccccc3)CC2)c([N+](=O)[O-])c1 (centres undefined)	.	11µM	-	?	.	?
COc1cc2c(cc1OC)CN(C(=O)c1nn(Cc3ccccc3)c(=O)c3ccccc13)CC2	?	?	10µM	-	?	?
Cc1ccc2nc(-c3ccc(NC(=O)Cc4cccs4)cc3)[nH]c2c1	-	13µM	11µM	.	?	?
CC(=O)Oc1ccc(C(=O)Nc2ccccc2NC(=O)c2ccc(OC(C)=O)cc2)cc1	.	.	-	-	.	.
COC(=O)c1ccccc1-n1cc2c(c1-c1cccc(C)c1)c(=O)n(C)c(=O)n2C	-	-	.	-	-	-
COc1ccc(C(C)=O)cc1COc1ccc(-n2cnnn2)cc1	-	-	10µM	-	-	.
CN1CCCC1CCOC(C)(c1ccccc1)c1ccc(Cl)cc1 (centres undefined)	9.2µM	-	-	-	20.6µM	-
CN(C)CCCN(C(=O)c1ccco1)c1nc2ccc(Br)cc2s1	?	-	?	-	-	-
C=C(C(=O)c1ccccc1)C(CC(=O)c1ccccc1)c1ccccc1 (centres undefined)	?	?	13µM	18µM	10µM	13µM
CCC(C)NCCOCCOc1ccc(Cl)c(C)c1C (centres undefined)	?	?	10µM	?	?	-
CCOC(=O)c1ccc2c(c1)N(Cc1cccc(C(F)(F)F)c1)C(=O)c1ccccc1S2(=O)=O	.	-	.	-	-	-
CCCC[C@]12Cc3cc(C#N)ccc3[C@H](O1)c1c(c3cc(F)ccc3oc1=O)O2	-	.	.	.	.	.
COC(=O)c1[nH]c2cc(C)ccc2c1NC(=O)CN1CCN(c2ccccc2OC)CC1	?	-	10µM	?	?	.
Cc1cc(C(=O)Nc2ccc3ccccc3c2)oc1C	?	-	11.2µM	-	?	?
c1ccc2c(c1)nc(N1CCCCC1)c1ccccc12	?	-	?	-	-	-
O[Si](CCCN1CCCCC1)(c1ccc(F)cc1)C1CCCCC1 (centres undefined)	2.8µM	-	?	?	5.2µM	-
CCCc1cc(=O)oc2cc(OCC(=O)NC3CCN(Cc4ccccc4)CC3)ccc12	.	.	?	-	.	.
CCNc1nc(NCC)nc(N(C#N)CCOc2ccccc2)n1	-	.	-	-	-	.
SMILES	Marburg entry inh	VACV Venus inh	HCV inhibitor	FMDV inh	LASV entry inh	VACV mCherry inh
Cc1cccc(COCC(Cc2ccccc2)N2CCN(C(=O)c3cccc(C)c3)CCC2=O)c1 (centres undefined)	-	-	-[8.37 µM]	-	7.3µM	-
COc1ccc(-c2cn3nc(N4CCC(C(=O)NCc5cccc(Cl)c5)CC4)sc3n2)cc1	.	-	.	-	?	-
Cn1c(SCC(=O)N/N=C/c2ccc([N+](=O)[O-])s2)nnc1-c1ccccc1	?	?	11µM	?	?	28µM
COc1ccc(-c2cc(C(=O)N(C)CC(=O)Nc3ccccc3C(F)(F)F)c3ccccc3n2)cc1OC	.	.	?	-	.	.
Cc1ccc(N(C(=O)Nc2ccccc2)C2=NCCC2)cc1	-	-	-	-	-	-
CCc1nc(SCc2ccc(OCC(C)C)cc2)n[nH]1	7.9µM	-	?	-	?	-
O=C(c1cccc(Cl)c1)N1CCCC(Cn2cc(C(=O)N3CCCC3)nn2)C1 (centres undefined)	.	-	.	-	.	-
O=C(OCc1c(F)cccc1Cl)c1cc([N+](=O)[O-])ccc1N1CCOCC1	-	-	11.2µM	-	-	?
NC(=S)Cc1nc(-c2ccc(Cl)cc2)cs1	.	.	11µM	-	.	.
O=C(c1cc2sccc2n1Cc1ccccc1)N1CCN(c2nc3ccccc3s2)CC1	?	?	4.47µM	?	?	?
COC(=O)C1=C(C(=O)OC)[C@@H]2N(CC=C(C)C)c3ccccc3[C@@]23CCC(=O)N(CCc2ccccn2)C3=N1	-	.	.	.	.	.
COC(=O)c1c(-c2ccc(OC)cc2)oc2ccccc12	.	-	?	-	.	-
CC(C)c1cc(C(N)=O)c(NC(=O)c2cccc(COc3ccc(Cl)cc3)c2)s1	3.2µM	-	?	-	?	-
CCCCCCCCCCCCCCCCCCNc1ccn(C2OC(COP(=O)(O)OCC3OC(n4cc(F)c(=O)[nH]c4=O)CC3O)C(O)C2O)c(=O)n1 (centres undefined)	?	?	?	-	?	0.32µM
COc1ccc2ccccc2c1CN1CCc2nnc(CNC(=O)c3cccc(F)c3)n2CC1	.	-	.	-	.	-
S=C(NCC1CCCO1)N1CCN(c2ccccc2)CC1 (centres undefined)	?	-	-	-	-	-
CC1=NN(c2ccccc2)C(=O)C1=Cc1ccccc1	.	-	.	-	.	-
COc1ccc(C)cc1-n1c(SCC(=O)NCC2CCCO2)nc2c([nH]c3ccccc32)c1=O (centres undefined)	?	-	8.9µM	-	-	-
COc1cccc2c(N/N=C/c3ccccc3)cc(C)nc12	.	.	-	-	.	.
CC(=O)N1CCc2c(sc(NC(=O)C3CCN(S(=O)(=O)c4cccs4)CC3)c2C(N)=O)C1	-	-	-	-	-	-
Cc1ccccc1CN1[C@H](C)[C@@H](c2ccccc2)Oc2c(Cl)cccc2S1(=O)=O	.	.	.	.	-	.
Cc1c(OCC(=O)NC2CC(C)(C)NC(C)(C)C2)ccc2c1oc(=O)c1ccccc12	.	.	2µM	-	.	.
